The target of assay [1] is Cellular tumor antigen p53 (Homo sapiens) (UniProt P04637). Description: Primary qHTS for small molecule compounds that upregulate eGFP-tagged delta133p53alpha (in N-terminal) cells. (AID 2060322).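 For activation: series mostly up to about 56 µM; 0% = DMSO vehicle and 100% = reference activator.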 Note: nearly all actives have a fitted effect of over 75% in size. Note: potency is the fitted concentration of half-maximal effect. The following applies: NCI-H358 eGFP-delta133p53alpha fluorescence, 24 h; activation: stronger effect = higher value. In outline:
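NCI-H358 cells pre-induced 24 h with 10 ng/ml doxycycline to express N-terminal eGFP-delta133p53alpha, then dosed 24 h at 37C without doxycycline; fixed, Hoechst-stained, GFP intensity by laser scanning cytometry, normalized to DMSO (0%) and 57.5 uM 5-azacytidine (100%).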

For assay [2], the target named is Aldehyde dehydrogenase, mitochondrial (Homo sapiens) (UniProt P05091). The assay is described as follows: qHTS for Inhibitors of the Aldehyde Dehydrogenase Family (ALDH2) Primary screen (AID 2061308).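 Note: plate controls were vehicle for no effect and reference inhibitor for full effect; nearly all actives have a fitted effect of over 55% in size.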
Assay [3] has as its target Retinaldehyde dehydrogenase 3 (Homo sapiens) (UniProt P47895). Description: qHTS for Inhibitors of the Aldehyde Dehydrogenase Family (ALDH1A3) Primary screen (AID 2061315).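 Note: plate controls were DMSO vehicle for no effect and reference inhibitor for full effect.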

Results filed as inconclusive are left out. Unmarked numbers belong to inactive results. Active and inactive are the calls of the source. Calls come from the whole dose curve; as a rule, active = well fitted curve in the direction sought with a large enough effect; inconclusive = small, poorly fitted or top-dose-only effect, or another doubt; inactive = no such curve, though single readings can be large; an effect the other way counts as inactive or inconclusive.

Chain of Cellular tumor antigen p53 (Homo sapiens) (P04637 whole entry, looked up): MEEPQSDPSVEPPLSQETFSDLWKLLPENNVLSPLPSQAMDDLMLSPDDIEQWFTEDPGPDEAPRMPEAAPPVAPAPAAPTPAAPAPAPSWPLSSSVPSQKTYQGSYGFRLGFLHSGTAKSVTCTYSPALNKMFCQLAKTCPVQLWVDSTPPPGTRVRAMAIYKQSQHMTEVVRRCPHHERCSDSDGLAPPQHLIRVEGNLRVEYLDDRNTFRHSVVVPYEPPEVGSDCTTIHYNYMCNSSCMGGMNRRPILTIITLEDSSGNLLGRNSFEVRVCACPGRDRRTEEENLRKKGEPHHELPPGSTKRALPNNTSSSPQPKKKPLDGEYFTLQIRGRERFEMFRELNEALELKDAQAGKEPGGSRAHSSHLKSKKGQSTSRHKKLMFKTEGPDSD

Regarding `COc1cc(O)cc(OC2OC(CO)C(O)C(O)C2O)c1` (stereo unspecified), the activation in assay [1] was 21.4%. Besides, the Potency entry in assay [2] and in assay [3] was “inactive” throughout.
As for `NC(=O)c1cnc(NCCc2ccc(O)c(Cl)c2)nc1NCc1ccccc1`, in assay [1], the Potency was 9.53 µM (active). Further, the Potency result in assay [2] and in assay [3] was “inactive” throughout.
As for `COc1cc2c(c(O)c1OC/C=C(\C)CC/C=C(/C)CCC=C(C)C)CN(C(CCC(=O)O)C(=O)O)C2=O` (stereo unspecified), the activation in assay [1] is -30.5%. Moreover, the Potency entry in assay [2] and in assay [3] was “inactive” in each case.
`CCCOc1ccc(-c2nc(OC)c3ccccc3n2)cc1`: in assay [1], the activation was -5.67%. The Potency entry in assay [2] and in assay [3] was “inactive” throughout.
Regarding `C/C1=C\C[C@]2(C)C(=O)C(O)=C([C@H](C)CO)[C@H]2C/C=C(\C)[C@@H](O)CC/C(C)=C/CC1`, the activation in assay [1] was -6.11%. Moreover, the Potency entry in assay [2] and in assay [3] was “inactive” throughout.
In the case of `O=C(O)c1ccnc(-c2cc(C(=O)NCCc3ccccc3)ccn2)c1`, the activation in assay [1] was 4.47%. The Potency result in assay [2] and in assay [3] was “inactive” in each case.
With `C=C1C(OC(=O)/C(C)=C\C)[C@@]23CCC4[C@@](C)(CCC[C@@]4(C)C(=O)O)C2CC[C@H]1C3OC(C)=O` (stereo partly specified), the activation in assay [1] was -28.2%. Besides, the Potency entry in assay [2] and in assay [3] was “inactive” throughout.
Take `O=C(c1ccc(Cl)cc1)N1CCN(c2ccnc3cc(Cl)ccc23)CC1`: the activation in assay [1] was -3%. For the same molecule, the Potency entry in assay [2] and in assay [3] was “inactive” each time.
Consider `C=C1C(=O)O[C@@H]2/C=C(\C)CC/C=C(\C)CC[C@@H]12`, for which the Potency in assay [1] was 21.3 µM (active). For the same molecule, the Potency result in assay [2] and in assay [3] was “inactive” each time.
For the molecule `COC(=O)C1=COC(OC2OC(CO)C(O)C(O)C2O)C2C(C)CC(=O)C12O` (stereo unspecified), the activation in assay [1] was -4.46%. Besides, the Potency result in assay [2] and in assay [3] was “inactive” in each case.
As to `C/C=C(\C)C(=O)OC1C=C(C)CC(OC(=O)c2ccc(O)cc2)C2C1(C)CCC2(O)C(C)C` (stereo unspecified), the activation in assay [1] is -7.63%. Further, the Potency entry in assay [2] and in assay [3] was “inactive” in each case.
For the molecule `C=C[C@@](C)(CCC=C(C)C)O[C@@H]1O[C@H](CO[C@@H]2OC[C@H](O)[C@H](O)[C@H]2O)[C@@H](O)[C@H](O)[C@H]1O`, the activation in assay [1] was -11.5%. In addition, the Potency entry in assay [2] and in assay [3] was “inactive” each time.
As to `C[C@H]1[C@H](C)CC[C@]2(C(=O)O)CC[C@]3(C(=O)O)C(=CCC4[C@@]5(C)CC[C@H](O[C@@H]6O[C@H](C)[C@@H](O)[C@H](O)[C@H]6O)C(C)(C)C5CC[C@]43C)[C@H]12` (stereo partly specified), the activation in assay [1] was -5.36%. Moreover, the Potency result in assay [2] and in assay [3] was “inactive” in each case.
For `C/C=C\NC(=O)C1NC(=O)C(CC(N)=O)NC(=O)C(NC(=O)C(=O)C(C)CC)Cc2ccc(O)c(c2)-c2cccc3c2NC(=O)C3(O)C1O` (stereo unspecified), in assay [1], the activation was 3.82%. In addition, the Potency result in assay [2] and in assay [3] was “inactive” throughout.
As to `CC(C)(O)C1CCC2(C)C3C(O)C4C(C13)C42CO` (stereo unspecified), the activation in assay [1] is 3.57%. Also, the Potency result in assay [2] and in assay [3] was “inactive” in each case.
With `Cc1cc(O)cc(O[C@@H]2O[C@H](CO)[C@@H](O)[C@H](O)[C@H]2O)c1`, the activation in assay [1] is -6.11%. Also, the Potency entry in assay [2] and in assay [3] was “inactive” throughout.
`C=C1CC[C@@H]2[C@](C)(CO)[C@H](O)CC[C@@]2(C)[C@@H]1C/C=C1/C(=O)OCC1OC(=O)/C(=C/CO)C(O)C[C@@H]1C(=C)CC[C@@H]2[C@](C)(CO)[C@H](O)CC[C@]21C` (stereo partly specified): the activation in assay [1] was 13%. Also, the Potency result in assay [2] and in assay [3] was “inactive” each time.
As for `C/C=C/C=C/C(=O)OC1CC/C=C/C(O)C(O)C(CCC)OC1=O` (stereo unspecified), the activation in assay [1] is -12.2%. The Potency result in assay [2] and in assay [3] was “inactive” in each case.
On to `CC(NC(=O)[C@H](Cc1ccccc1)NC(=O)OCc1ccccc1)C(=O)CF` (stereo partly specified), for which the activation in assay [1] was -5.67%. The Potency result in assay [2] and in assay [3] was “inactive” throughout.
With `CCN(CC)C(=O)c1ccc(Nc2nc(OCC3CCCCC3)c3[nH]cnc3n2)cc1`, the activation in assay [1] was 8.04%. Besides, the Potency result in assay [2] and in assay [3] was “inactive” in each case.
For `CCNC(=O)[C@@H]1CCCN1C(=O)[C@H](CCCN=C(N)N)NC(=O)[C@H](CC(C)C)NC(=O)[C@@H](CC(C)C)NC(=O)[C@H](Cc1ccc(O)cc1)NC(=O)[C@H](CO)NC(=O)[C@H](Cc1c[nH]c2ccccc12)NC(=O)[C@H](Cc1cnc[nH]1)NC(=O)[C@@H]1CCC(=O)N1`, in assay [1], the activation is 7%. For the same molecule, the Potency entry in assay [2] and in assay [3] was “inactive” each time.
For the molecule `CC(C)(O)c1ccc2c(c1)C(=O)C[C@H]1[C@](C)(C(=O)O)CCC[C@]21C`, the activation in assay [1] was -1.53%. Besides, the Potency result in assay [2] and in assay [3] was “inactive” throughout.

The values are drawn from PubChem BioAssay (NCATS).
